Several values for one entry are separate records, joined by “and”; a condition that tells them apart may be missing. Equal entries are not always repeated. For some of these results: Measured potencies and affinities stand elsewhere.
Tests used:
Design in all cases: scale not given: direction of the effect not stated beside the values
[1] = biological target: Protein translocase subunit SecA (Escherichia coli (strain K12)) (UniProt P10408); assay: Assay to Identify E. coli SecA ATPase Inhibitors; format: functional; details: 30 µM
Chain of Protein translocase subunit SecA (Escherichia coli (strain K12)) (P10408 whole entry): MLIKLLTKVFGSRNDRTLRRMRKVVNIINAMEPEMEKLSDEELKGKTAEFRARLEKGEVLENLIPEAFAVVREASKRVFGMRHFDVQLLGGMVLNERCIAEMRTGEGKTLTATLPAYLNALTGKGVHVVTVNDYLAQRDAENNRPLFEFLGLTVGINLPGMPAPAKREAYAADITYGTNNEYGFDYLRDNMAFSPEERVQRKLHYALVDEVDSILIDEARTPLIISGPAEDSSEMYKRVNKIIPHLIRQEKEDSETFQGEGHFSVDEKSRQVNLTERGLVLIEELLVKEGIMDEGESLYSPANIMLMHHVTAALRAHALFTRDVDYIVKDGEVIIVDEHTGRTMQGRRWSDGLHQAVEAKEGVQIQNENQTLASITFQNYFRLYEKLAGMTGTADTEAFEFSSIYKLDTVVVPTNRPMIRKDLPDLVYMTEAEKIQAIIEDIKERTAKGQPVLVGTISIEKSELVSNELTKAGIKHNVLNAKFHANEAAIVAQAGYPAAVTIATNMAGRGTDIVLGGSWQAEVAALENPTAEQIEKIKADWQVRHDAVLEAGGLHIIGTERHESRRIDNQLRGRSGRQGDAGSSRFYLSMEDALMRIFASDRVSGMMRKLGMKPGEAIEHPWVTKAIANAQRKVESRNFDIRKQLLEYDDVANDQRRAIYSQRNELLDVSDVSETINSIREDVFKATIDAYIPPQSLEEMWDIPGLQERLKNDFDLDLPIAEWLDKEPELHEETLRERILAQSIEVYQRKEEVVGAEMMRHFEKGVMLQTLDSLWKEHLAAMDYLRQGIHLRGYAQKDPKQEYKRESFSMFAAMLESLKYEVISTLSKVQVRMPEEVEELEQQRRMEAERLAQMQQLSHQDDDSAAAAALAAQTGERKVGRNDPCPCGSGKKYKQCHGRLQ

[2] = biological target: T1, Ubiquitin-activating enzyme e1, putative (Leishmania donovani (strain BPK282A1)) (UniProt E9BSI1); assay: Leishmania donovani Ubiquitin Activating Enzyme (LdE1); format: functional; details: 30 µM
T1 sequence (whole entry): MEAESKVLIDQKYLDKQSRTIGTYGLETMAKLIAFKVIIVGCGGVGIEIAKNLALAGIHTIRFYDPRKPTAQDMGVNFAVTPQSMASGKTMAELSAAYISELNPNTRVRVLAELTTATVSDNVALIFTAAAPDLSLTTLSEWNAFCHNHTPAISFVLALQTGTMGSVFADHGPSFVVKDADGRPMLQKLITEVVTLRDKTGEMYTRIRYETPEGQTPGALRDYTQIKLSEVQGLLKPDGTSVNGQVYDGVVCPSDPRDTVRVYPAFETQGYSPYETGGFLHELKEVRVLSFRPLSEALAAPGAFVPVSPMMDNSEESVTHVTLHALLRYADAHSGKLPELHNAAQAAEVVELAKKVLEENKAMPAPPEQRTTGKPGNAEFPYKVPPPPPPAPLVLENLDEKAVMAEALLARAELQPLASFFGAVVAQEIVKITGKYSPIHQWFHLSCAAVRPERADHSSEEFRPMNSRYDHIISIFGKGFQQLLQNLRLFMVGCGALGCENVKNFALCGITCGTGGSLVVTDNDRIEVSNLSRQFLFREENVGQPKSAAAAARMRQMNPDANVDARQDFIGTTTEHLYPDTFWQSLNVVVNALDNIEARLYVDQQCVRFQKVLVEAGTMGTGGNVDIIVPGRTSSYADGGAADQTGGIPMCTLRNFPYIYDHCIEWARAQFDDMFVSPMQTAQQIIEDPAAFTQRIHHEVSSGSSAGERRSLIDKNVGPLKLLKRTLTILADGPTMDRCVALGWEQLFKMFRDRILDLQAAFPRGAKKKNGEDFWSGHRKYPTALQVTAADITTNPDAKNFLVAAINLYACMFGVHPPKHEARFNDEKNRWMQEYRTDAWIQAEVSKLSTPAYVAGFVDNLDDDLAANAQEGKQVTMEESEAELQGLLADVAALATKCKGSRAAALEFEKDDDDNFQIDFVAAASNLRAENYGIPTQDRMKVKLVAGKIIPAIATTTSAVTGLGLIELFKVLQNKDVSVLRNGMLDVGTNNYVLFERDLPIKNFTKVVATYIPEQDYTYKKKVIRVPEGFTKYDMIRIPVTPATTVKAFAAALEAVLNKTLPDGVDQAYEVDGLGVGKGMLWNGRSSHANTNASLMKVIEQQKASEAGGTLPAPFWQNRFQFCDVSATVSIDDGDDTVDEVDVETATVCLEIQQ

[3] = biological target: AMP-activated protein kinase, AMPK (Homo sapiens) (UniProt P54646+O43741+P54619+Q9UGJ0+Q9Y478+Q13131+Q9UGI9); assay: AMP-dependent Kinase enzyme assay. An in vitro enzyme assay that detects ADP turnover that is directly proportional to AMPK activity. This uses naive AMPK that is activated during the assay with MK-8722; format: functional; details: 30 µM
[4] = biological target: Sialic acid-binding Ig-like lectin 9 (Homo sapiens) (UniProt Q9Y336); assay: Hs-Siglec9 ALPHAscreen SOP 20170721; details: 10 µM
Chain of Sialic acid-binding Ig-like lectin 9 (Homo sapiens) (Q9Y336 whole entry): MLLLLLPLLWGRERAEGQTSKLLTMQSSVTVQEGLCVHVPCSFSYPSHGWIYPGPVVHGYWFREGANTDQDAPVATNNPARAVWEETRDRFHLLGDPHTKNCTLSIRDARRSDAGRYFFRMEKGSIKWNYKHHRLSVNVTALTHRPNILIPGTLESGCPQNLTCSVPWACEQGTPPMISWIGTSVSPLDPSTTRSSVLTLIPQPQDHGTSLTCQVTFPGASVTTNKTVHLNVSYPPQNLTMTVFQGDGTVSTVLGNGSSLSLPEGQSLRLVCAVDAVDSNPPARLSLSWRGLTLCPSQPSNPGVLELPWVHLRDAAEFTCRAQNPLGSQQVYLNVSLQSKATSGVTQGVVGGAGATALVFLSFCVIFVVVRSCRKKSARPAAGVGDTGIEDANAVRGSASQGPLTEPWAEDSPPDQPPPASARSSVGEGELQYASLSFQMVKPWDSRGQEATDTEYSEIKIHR

Trypanosoma cruzi = assay: Trypanosoma cruzi phosphomannomutase and mannose-1-phosphate guanylyltransferase assay; format: functional; details: 10 µM
[5] = biological target: T2, Arginase-2, mitochondrial (Homo sapiens) (UniProt P78540); assay: in vitro enzyme assay to detect the production of urea directly proportional to the activity of Arginase II; format: functional; further: in the data most compounds retested in dose-response had high values
T2 sequence (whole entry): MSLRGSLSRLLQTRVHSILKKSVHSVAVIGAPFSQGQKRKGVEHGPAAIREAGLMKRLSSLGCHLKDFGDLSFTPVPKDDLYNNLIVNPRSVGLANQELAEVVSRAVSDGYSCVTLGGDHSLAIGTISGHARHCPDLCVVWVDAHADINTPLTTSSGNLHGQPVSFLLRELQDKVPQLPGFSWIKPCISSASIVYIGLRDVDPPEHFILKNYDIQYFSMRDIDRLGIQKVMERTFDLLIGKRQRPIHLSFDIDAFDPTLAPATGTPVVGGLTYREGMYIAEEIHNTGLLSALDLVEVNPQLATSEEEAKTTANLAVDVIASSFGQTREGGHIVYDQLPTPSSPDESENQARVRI

[6] = biological target: T3, Proteasome subunit beta (Trypanosoma cruzi) (UniProt O96673); assay: Trypanosoma cruzi proteasome chymotrypsin-like activity (TcProtChymo) assay.; further: in the data most compounds retested in dose-response had high values; format: functional; details: 9.37 µM
T3 sequence (whole entry): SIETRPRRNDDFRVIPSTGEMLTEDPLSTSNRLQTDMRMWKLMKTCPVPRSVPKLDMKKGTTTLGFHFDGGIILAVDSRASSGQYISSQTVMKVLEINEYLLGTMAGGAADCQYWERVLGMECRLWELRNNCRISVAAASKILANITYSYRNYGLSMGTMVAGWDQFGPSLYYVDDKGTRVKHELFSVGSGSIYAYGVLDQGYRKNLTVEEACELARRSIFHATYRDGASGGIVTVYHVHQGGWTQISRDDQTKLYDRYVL

Homo sapiens = species: Homo sapiens; assay: To identify inhibition of the IFN signalling (Jak-Stat) pathway via expression of an eGFP reporter gene under the control of an IFN-stimulated response element (ISRE) containing MxA promoter.; format: functional; details: 30 µM
[7] = biological target: T4, Tyrosyl-tRNA synthetase, putative (Trypanosoma cruzi (strain CL Brener)) (UniProt Q4DSP6); assay: Trypanosoma cruzi tyrosyl tRNA synthetase (TcYRS) _High Tyrosine SOP; format: functional; details: 30 µM; further: in the data most compounds retested in dose-response had high values
T4 sequence (whole entry): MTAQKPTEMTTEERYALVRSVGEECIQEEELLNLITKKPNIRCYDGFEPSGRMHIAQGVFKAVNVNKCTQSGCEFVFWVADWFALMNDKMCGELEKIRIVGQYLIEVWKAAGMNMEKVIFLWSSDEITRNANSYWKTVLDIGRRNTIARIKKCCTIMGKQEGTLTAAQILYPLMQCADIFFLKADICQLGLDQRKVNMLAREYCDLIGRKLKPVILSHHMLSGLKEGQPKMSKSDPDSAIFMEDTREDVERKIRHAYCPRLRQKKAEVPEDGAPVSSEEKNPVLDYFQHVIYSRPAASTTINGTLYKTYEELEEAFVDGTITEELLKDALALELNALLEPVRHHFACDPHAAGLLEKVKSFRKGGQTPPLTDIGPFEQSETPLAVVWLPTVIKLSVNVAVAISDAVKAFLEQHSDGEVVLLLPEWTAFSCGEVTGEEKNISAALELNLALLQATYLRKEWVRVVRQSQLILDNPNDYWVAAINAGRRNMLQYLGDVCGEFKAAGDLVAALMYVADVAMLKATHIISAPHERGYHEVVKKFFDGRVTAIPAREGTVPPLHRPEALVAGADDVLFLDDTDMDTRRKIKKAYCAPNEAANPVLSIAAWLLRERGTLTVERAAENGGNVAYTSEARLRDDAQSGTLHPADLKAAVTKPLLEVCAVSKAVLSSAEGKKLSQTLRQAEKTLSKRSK

[8] = biological target: T4, Tyrosyl-tRNA synthetase, putative (Trypanosoma cruzi (strain CL Brener)); assay: Trypanosoma cruzi tyrosyl tRNA synthetase (TcYRS) SOP; format: functional; details: 30 µM
[9] = biological target: Chromo domain-containing protein 1 (Saccharomyces cerevisiae (strain ATCC 204508 / S288c) (Baker's yeast)) (UniProt P32657); assay: ScCHD-1 Enzyme Inhibition Assay; format: functional; details: 30 µM; further: in the data most compounds retested in dose-response had high values
Chain of Chromo domain-containing protein 1 (Saccharomyces cerevisiae (strain ATCC 204508 / S288c) (Baker's yeast)) (P32657 whole entry, the tested form may be a part): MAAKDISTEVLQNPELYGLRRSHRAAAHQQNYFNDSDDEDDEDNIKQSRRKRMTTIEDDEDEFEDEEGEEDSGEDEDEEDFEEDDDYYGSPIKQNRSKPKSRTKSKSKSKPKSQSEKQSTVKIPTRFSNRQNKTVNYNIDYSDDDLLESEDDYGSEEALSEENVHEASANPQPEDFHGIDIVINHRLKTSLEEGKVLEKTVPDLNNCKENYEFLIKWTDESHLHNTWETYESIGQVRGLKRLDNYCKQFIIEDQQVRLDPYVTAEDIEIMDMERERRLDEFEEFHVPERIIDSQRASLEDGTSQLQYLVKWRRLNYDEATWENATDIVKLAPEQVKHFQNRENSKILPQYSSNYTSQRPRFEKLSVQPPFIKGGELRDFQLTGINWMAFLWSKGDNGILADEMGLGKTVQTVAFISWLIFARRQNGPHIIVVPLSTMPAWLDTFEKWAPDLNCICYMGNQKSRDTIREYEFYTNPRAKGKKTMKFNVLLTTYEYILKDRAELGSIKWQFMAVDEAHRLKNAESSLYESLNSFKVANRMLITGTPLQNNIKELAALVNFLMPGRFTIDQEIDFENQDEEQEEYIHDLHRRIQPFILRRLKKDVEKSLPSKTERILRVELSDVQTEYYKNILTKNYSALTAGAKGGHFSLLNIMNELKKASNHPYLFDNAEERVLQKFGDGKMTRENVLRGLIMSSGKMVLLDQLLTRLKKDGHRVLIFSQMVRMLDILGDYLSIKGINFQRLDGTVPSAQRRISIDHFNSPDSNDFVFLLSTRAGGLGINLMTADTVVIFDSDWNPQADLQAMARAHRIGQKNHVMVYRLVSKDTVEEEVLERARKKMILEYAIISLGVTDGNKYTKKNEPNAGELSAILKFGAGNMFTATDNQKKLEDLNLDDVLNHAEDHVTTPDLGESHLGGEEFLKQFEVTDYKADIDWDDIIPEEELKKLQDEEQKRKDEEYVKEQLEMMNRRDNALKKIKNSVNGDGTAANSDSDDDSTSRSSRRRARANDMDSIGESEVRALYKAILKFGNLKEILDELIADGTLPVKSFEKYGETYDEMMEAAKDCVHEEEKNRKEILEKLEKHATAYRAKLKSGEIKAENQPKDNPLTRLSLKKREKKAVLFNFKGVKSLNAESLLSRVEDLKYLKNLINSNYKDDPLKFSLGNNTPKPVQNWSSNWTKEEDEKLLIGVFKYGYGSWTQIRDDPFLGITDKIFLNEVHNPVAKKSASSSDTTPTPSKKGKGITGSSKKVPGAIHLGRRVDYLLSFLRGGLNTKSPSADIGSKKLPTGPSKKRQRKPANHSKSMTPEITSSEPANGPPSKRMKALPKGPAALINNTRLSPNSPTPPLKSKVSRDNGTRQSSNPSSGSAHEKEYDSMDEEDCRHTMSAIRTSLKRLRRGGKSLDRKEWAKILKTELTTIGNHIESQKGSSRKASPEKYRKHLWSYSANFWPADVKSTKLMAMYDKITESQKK

N/A = assay: Trypanosoma cruzi proteasome luciferase counter-screen; format: functional; details: 9.37 µM

| Compound | Percent Effect [1] [%] | Percent Effect [2] [%] | Percent Effect [3] [%] | Percent Effect [4] [%] | Percent Effect (Trypanosoma cruzi) [%] | Percent Effect ([5]; 33.3 µM) [%] | Percent Effect [6] | Percent Effect (Homo sapiens) [%] | Percent Effect [7] [%] | Percent Effect [8] [%] | Percent Effect [9] [%] | Percent Effect ([5]; 30 µM) [%] | Percent Effect (N/A) |
| --- | --- | --- | --- | --- | --- | --- | --- | --- | --- | --- | --- | --- | --- |
| Cc1nc(CN2CCCC2c2ccsc2)nc2ccccc12 (stereo not given) | -1.18 | -16.5 | 3.32 | 2.94 | 4 | 7.1 | 13.6% | 23.7 | 9.38 | 27.9 | 4.99 |  |  |
| CC(C)NC(=O)[C@H]1C[C@@H]2[C@@H](C1)OCCN2Cc1cnn(C)c1 | -3.53 | 0 | 4.75 | 2.29 | -5.6 | -50 | 4.44% | -6.54 | 3.12 | 10 | -4.52 |  |  |
| CNc1cc(CCNC(=O)c2cccnc2)nc(-c2ccncc2)n1 | -1.87 | 9.46 | 12.1 | 1.21 | -6.13 | 2.09 | 12% | -0.444 | 4.3 | 6.49 | -5.16 |  |  |
| Cc1nnc(NC(=O)NC2CCOc3ccccc32)s1 (stereo not given) | -3.11 | 5.48 | -3.94 | 7.64 | 1.59 | -4.39 | 12.8% | -9.09 | 12.5 | 23.5 | 1.07 |  |  |
| O=C(NCC(O)CN1CCc2ccccc2C1)Nc1cccnc1 (stereo not given) | -4.38 | 13 | 3.15 | 3.21 | 0.294 | 3.58 | 11.2% | 14.5 | 1.91 | -25.9 | -11.5 |  |  |
| Cn1c(CNc2c(F)cccc2-n2cccn2)cc(=O)n(C)c1=O | -1.07 | 6.94 | -4.86 | 3.69 | 1.46 | 20.8 | 6.14% | 5.47 | 5.26 | 10.3 | -0.228 |  |  |
| CC(C)CNC(=O)Nc1ccc(CN2CCOC2=O)cc1 | -6.23 | -15.3 | -5.54 | 6.22 | -2.23 | 0.442 | 12.8% | 25.7 | -7.37 | -25.6 | -1.07 |  |  |
| Cn1nnc2cc(C(=O)N3CCCC3Cc3ccccc3)ccc21 (stereo not given) | -4.28 | 2.74 | 2.56 | 2.89 | 4.11 | -3.18 | 5.68% | 7.53 | 0 | 5 | -4.61 |  |  |
| CC1CN(C)c2ccccc2CN1C(=O)CSc1ccncc1 (stereo not given) | -1.53 | 11 | 2.54 | 1.63 | 0.783 | 2.73 | 2.48% | 17.3 | 6.45 | 7.5 | -6.19 |  |  |
| CNC(=O)C1Cn2ccnc2C2(CCN(Cc3cccnc3)CC2)O1 (stereo not given) | -4.76 | 10.8 | 2.08 | 2.7 | -0.684 | -0.319 | 23.4% | -1.62 | 9.73 | 25.6 | -0.425 |  |  |
| COC(=O)CCN1CCCC1c1cccc2c1OCCO2 (stereo not given) | -3.03 | -2.67 | -0.184 | 36 | -0.682 | -2.6 | -1.92% | 5.8 | 3.83 | 3.7 | 3.53 |  |  |
| CS(=O)(=O)N1CCN(C(=O)Cn2ccc3c(Cl)cccc32)CC1 | -4.17 | -2.7 |  | -2.63 | -7.08 | -3.15 | 18.1% | 4.83 | 2.66 | 2.44 | -0.985 | 5.95 |  |
| CC(C)Oc1ncccc1CNC(=O)C1CCCN(C(=O)C2CC2)C1 (stereo not given) | -5.21 | 5.26 | -7.89 | -1.61 | -4.89 | 0 | 7.52% | 24.1 | 2.45 | 7.32 | -4.9 |  |  |
| CN1CC(=O)N(c2cnn(C)c2)CC12CCN(C(=O)c1ccsc1)C2 (stereo not given) | -5.41 | 1.3 |  | 3.75 | -6.13 | 2.43 | 6.27% | -0.162 | 2.63 | 2.56 | -2.51 |  |  |
| Cc1ccc(C(O)CNCCn2cccn2)cc1C (stereo not given) | -4.43 | 2.67 |  | 5.78 | 0.803 | 1.33 | 2.97% | 4.85 | 3.68 | 7.69 | -8.09 |  |  |
| Cc1cnc(CN2CCCC(c3cc(C(F)(F)F)[nH]n3)C2)cn1 (stereo not given) | -4.31 | 2.67 |  | 2.93 | -2.21 | 3.55 | 2.97% | 10.5 | 4.74 | 17.9 | -4.75 |  |  |
| Cn1ccc(C(=O)NCc2cccc(CN3CCCC3)c2)cc1=O | -1.76 | 20.8 |  | 0.574 | 2.05 | -6.35 | 19.2% and 18.4% and 34% | -14.3 | 11.8 | 30.6 | -13 |  | 12% and 8.64% |
| CC(Cn1cccn1)NC(=O)N1CCN(Cc2cccnc2)CC1 (stereo not given) | -6.34 | 7.79 |  | 1.46 | 1.87 | -1.02 | 11.2% | -5.12 | 5.88 | 23.5 | -16.2 |  |  |
| COc1ncc(C2(O)CCN(Cc3cccs3)CC2)c(OC)n1 | -5.49 | 22.7 |  | -1.28 | 2.76 | -3.54 | 11.2% | 4.21 | 8.47 | 20 | -25.5 |  |  |
| CC(C)N1CC(C(=O)NCc2ccnc(-n3cccn3)c2)CC1=O (stereo not given) | -1.72 | 12.8 |  | -8.26 | 0.469 | 8.2 | 3.33% | 25.3 | 5.26 | 13.2 | -3.04 |  |  |
| Cc1ccc(CNC(=O)NCc2cccnc2N(C)C)s1 | -4.97 | 15.6 | 7.34 | 4.07 | -4.68 | -3.2 | 1.35% | 19.1 | 8.74 | 12.2 | -5.69 |  |  |
| c1cnnc(N2CCCC(NCc3nnc(-c4ccco4)o3)C2)c1 (stereo not given) | -0.0972 | 25.6 |  | -15.5 | 1.03 | -0.82 | 25.2% | -0.0242 | 9.09 | 22.9 | -1.66 |  |  |

Source: ChEMBL document CHEMBL3988442, “University of Dundee, Small-Polar-MMV Screening Library” (2021)
